Laboratory results as given in PubChem BioAssay.
Inconclusive results are not listed. Activity calls are given as the source filed them. Unless noted, the limit is not given here; nearly all actives have AC50 up to about 26 µM.

Tests used:
[1] = growth inhibition of DIPG glioma cells, dose response, cell-based, SU-DIPG-XVII, MIPE5.0, CellTiter-Glo, qHTS (AID 1347060); details: SU-DIPG-XVII viability, CellTiter-Glo ATP luminescence;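 also: cells exposed to compound for 48 hours before viability readout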
[2] = growth inhibition of DIPG glioma cells, dose response, cell-based, SU-DIPG-XIII, MIPE4.0, CellTiter-Glo, qHTS (AID 1347061; cut-off not given, nearly all actives have AC50 up to about 37 µM;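 also: cells exposed to compound for 48 hours before readout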); details: SU-DIPG-XIII viability, CellTiter-Glo ATP luminescence
[3] = growth inhibition of DIPG glioma cells, dose response, cell-based, JHH-DIPG-1, MIPE4.0, CellTiter-Glo, qHTS (AID 1347062; cut-off not given, nearly all actives have AC50 up to about 27 µM;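 also: cells exposed to compound for two days before readout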); details: JHH-DIPG-1 viability, CellTiter-Glo ATP luminescence
[4] = growth inhibition of DIPG glioma cells, dose response, cell-based, SU-DIPG-IV, MIPE4.0, CellTiter-Glo, qHTS (AID 1347063; cut-off not given, nearly all actives have AC50 up to about 30 µM;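 also: compound exposure lasted 48 hours before the viability readout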); details: SU-DIPG-IV viability, CellTiter-Glo ATP luminescence
[5] = growth inhibition of DIPG glioma cells, dose response, cell-based, SU-DIPG-XIII, MIPE5.0, CellTiter-Glo, qHTS (AID 1347064; cut-off not given, nearly all actives have AC50 up to about 23 µM;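 also: cells exposed to compound for 48 hours before the viability read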); details: SU-DIPG-XIII viability, CellTiter-Glo ATP luminescence
[6] = viability loss in pontine glioma line – cell-based, SU-DIPG-XXV, MIPE5.0, CellTiter-Glo, qHTS, dose response (AID 1347065); details: CellTiter-Glo ATP luminescence;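 also: cells exposed to compound for 48 hours before ATP readout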
[7] = SU-DIPG-VI glioma cell viability, MIPE4.0 library, CellTiter-Glo luminescence, qHTS (AID 1347066; cut-off not given, nearly all actives have AC50 up to about 30 µM;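 also: cells exposed to compound for 48 hours before readout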); details: CellTiter-Glo ATP luminescence
[8] = JHH-DIPG-1 glioma cell viability, MIPE5.0 library, CellTiter-Glo luminescence, qHTS (AID 1347067); details: JHH-DIPG-1 glioma viability, CellTiter-Glo ATP luminescence;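 also: cells exposed to compound for 48 hours before readout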
[9] = SU-DIPG-XXV glioma cell viability, MIPE5.0 library, qHTS (AID 1347068; cut-off not given, nearly all actives have IC50 up to about 30 µM;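 also: cells exposed to compound for 48 hours before viability readout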)
[10] = modifiers of HSF1 nuclear foci, imaging, Selleck Cancer Library (AID 1347162; in the data active = plate-normalised HSF1 focus index below about 0.46); details: human cells, at 10 µM; SSMD: measured here: HSF1 foci SSMD mean; cell count: measured here: cell number; plate-normalised HSF1 focus index: stronger effect = lower value

Compound | AC50 [1] | AC50 [2] | AC50 [3] | AC50 [4] | AC50 [5] | AC50 [6] | AC50 [7] | AC50 [8] | IC50 [9] | SSMD [10] | cell count [10] | plate-normalised HSF1 focus index [10]
CN[C@@H]1C[C@H]2O[C@@](C)([C@@H]1OC)n1c3ccccc3c3c4c(c5c6ccccc6n2c5c31)C(=O)N[C@H]4O | 135 nM (active) | 590 nM (active) | 187 nM (active) | 1320 nM (active) | 85.5 nM (active) | 30.3 nM (active) | 296 nM (active) | 38.2 nM (active) | 605 nM (active) | – | – | –
Cn1c(=O)n(-c2ccc(C(C)(C)C#N)cc2)c2c3cc(-c4cnc5ccccc5c4)ccc3ncc21 | 481 nM (active) | 2640 nM (active) | 4180 nM (active) | 23.5 nM (active) | 855 nM (active) | 135 nM (active) | – | 855 nM (active) | – | -0.518 | 7130 | 0.984 (inactive)
